Results published in PubChem BioAssay AID1159580 (chemical genetic matrix, 2015).
Several values for one entry are separate records, joined by “and”; a condition that tells them apart may be missing. Identical values can stand only once. The whole screen tested about 5,500 compounds, of which about 2,000 (36%) were called active. Roughly 18% stayed inconclusive and do not appear here. Cut-off read from the data, not from the text of the source: active = normalized growth mostly below about 0.91 (no sharp cut-off); inconclusive = no clear call, values can overlap the other calls; inactive = mostly above about 0.92. This is one part of the list.

Test: chemical genetic growth profiling, strain panel (AID 1159580);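 note: tested at 20 µM; growth read once vehicle control cultures reached saturation at 30 °C; 1 = growth at the plate median or of vehicle wells; lower values mean less growth of the strain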
Conditions: S. cerevisiae deletion strains, growth OD

Measured: normalized growth

NC1CONC1=O (centres undefined)
inactive: locus YAL040C, strain CLN3, active compounds read low 1.01 and 0.999 | locus YCL061C, strain MRC1 (second series), active compounds read low 1 | locus YDR150W, strain NUM1, active compounds read low 1.01 | locus YDR363W, strain ESC2, active compounds read low 1.01 | locus YER002W, strain NOP16, active compounds read low 1.01 and 0.983 | locus YGR229C, strain SMI1, active compounds read low 1.01 | locus YMR307W, strain GAS1, active compounds read low 1.01 | locus YNL128W, strain TEP1, active compounds read low 1.03 | locus YNL153C, strain GIM3, active compounds read low 1.01 and 0.981 | locus YNL175C, strain NOP13, active compounds read low 1.02 | locus YNL197C, strain WHI3, active compounds read low 1.02 and 1 | locus YNL224C, strain SQS1, active compounds read low 0.993 and 0.985 | locus YOR083W, strain WHI5 (second series), active compounds read low 1.01 | locus YPL241C, strain CIN2, active compounds read low 1
